# High-throughput results (PubChem BioAssay)
# D1 antagonist: antagonists of human D1 dopamine receptor; P21728; activity change, negative = inhibition, % at 10 µM; actives 3.2% (n = 360,000); HEK293 TREx D1 cells, calcium flux, dopamine EC80; stronger effect = lower value; AID 504652; in the data active = activity change below about -30%; note: % is set by controls: 0 for no effect and ±100 for the full control effect
#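 Tetracycline-induced HEK293 T-REx cells with force-coupled D1 receptor were loaded with a no-wash calcium dye. Compound was added after a 10 s baseline and read kinetically for 180 s; EC80 dopamine was then added and calcium flux followed another 180 s.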
# TRHR PAM: allosteric enhancers of human TRH receptor; P34981; TRHR cells, fluo-8 calcium fluorescence, EC20 TRH enhancement; enhancement, % at 2 µM; actives 0.66% (n = 360,000); AID 493056; in the data active = enhancement above about 30%; note: 0% is about no effect
# Target sequence (P34981 whole entry, looked up): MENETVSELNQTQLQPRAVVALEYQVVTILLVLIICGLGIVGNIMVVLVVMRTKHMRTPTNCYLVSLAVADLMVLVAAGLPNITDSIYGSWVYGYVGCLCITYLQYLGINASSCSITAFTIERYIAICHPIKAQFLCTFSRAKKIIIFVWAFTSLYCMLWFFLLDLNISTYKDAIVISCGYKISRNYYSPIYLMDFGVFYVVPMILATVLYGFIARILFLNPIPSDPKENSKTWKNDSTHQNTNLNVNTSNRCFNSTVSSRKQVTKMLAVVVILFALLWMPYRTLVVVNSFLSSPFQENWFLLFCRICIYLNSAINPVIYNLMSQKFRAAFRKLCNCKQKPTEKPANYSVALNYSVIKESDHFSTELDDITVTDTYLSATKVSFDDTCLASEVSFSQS
#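 TRHR-expressing cells loaded with fluo-8 calcium dye were read kinetically (ex 480/em 530) during compound addition, then stimulated with an EC20 of TRH (10 nM final). Enhancement of the Gq-mediated intracellular calcium response was scored.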
# D1 PAM: enhances dopamine response at the human D1 receptor. P21728. HEK293 TREx D1 cells, calcium flux, dopamine EC20 potentiation. potentiation, % at 10 µM. actives 0.036% (n = 360,000). AID 504651; in the data active = potentiation above about 30%; note: 0% is about no effect
# D1 agonist: activates the human D1 dopamine receptor | HEK293 T-REx D1 cells, calcium flux, agonist mode | activation, % at 2 µM | actives 1% (n = 360,000) | AID 504660; note: 0% is about no effect
#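 Agonism was scored from calcium flux recorded over 180 s (1 read/s) after pintool compound addition, following a 10-cycle baseline. Cells were inducible force-coupled HEK293 TREx D1, plated overnight at 30 C and loaded with no-wash calcium dye.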
# TRHR agonist: TRH receptor (human) agonism; TRHR cells, calcium flux fluo-8, FDSS agonist mode; activation, % at 2 µM; actives 0.18% (n = 360,000); AID 493084; note: 0% is about no effect
#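 In this calcium-flux screen, cells bearing human TRHR are dye-loaded with fluo-8, baselined for 10 cycles, then exposed to library compounds; positive kinetic calcium responses during the agonist phase mark hits, with TRH as control.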
# Starred values were filed as active, the others as inactive; . = no result shown. Sampled rows, rich in hits. Any-hit rate of the full collection: about 4.6%. Cut-off read from the data, not from the text of the source, unless noted: active = activation above about 30%; inactive = the rest.
SMILES,D1 antagonist,TRHR PAM,D1 PAM,D1 agonist,TRHR agonist
CCn1cc(C(=O)N(C)c2cc(C)ccc2OC)c2cc(OC)c(OC)cc2c1=O,-9.8,-4.9,-0.1,1.2,-0.1
CCN1C(=S)SC(=O)C1=C1C=C(C)N(CCOC)C(C)=C1,9.7,-4.4,4.9,45.0*,14.1
CCOC(=O)C1(Cc2ccc(OC)cc2)CCN(C(=O)c2cc(C)on2)CC1,-33.4*,-1.8,2.8,3.8,-0.1
CCOC(=O)c1c(S(=O)(=O)N2CCCC(C(=O)Nc3cccc(CC)c3)C2)c(C)n(CC)c1C (stereo not given),10.9,8.1,-3.2,4.7,0.7
Cc1ccc2nc(N3CCC(C(=O)NCc4ccc(F)cc4)CC3)[nH]c2c1,-9.8,2.9,2.6,0.6,-0.5
CCC(=O)c1ccc(OCc2ccc(C#N)cc2)cc1,-36.8*,-6.4,-2.5,-0.5,0.3
CCOc1ccc(CCNC(=O)CCc2c(C)nc3c4c(C)cc(C)nc4nn3c2C)cc1,-35.7*,15.2,-2.5,-1.5,-1.8
Cc1cccc(NC(=O)CCc2c(C)nc3nc(CNC(=O)c4cccc(F)c4)nn3c2C)c1,-0.6,-3.8,-1.4,-3.5,0.4
CCOc1ccc(OCc2cccc(C(=O)N3CCCCCC3)c2)cc1,-20.6,-5.2,-6.1,10.1,-0.2
CCOc1ccc(S(=O)(=O)n2nc(C)cc2C)c2ccccc12,16.7,35.1*,2.8,5.5,-1.5
COc1ccc(CNc2nc3ccccc3n2CCN2CCCCC2)c(OC)c1,-41.0*,-3.7,-9.1,12.5,3.0
COc1ccc(CNC(=O)C2CCN(S(=O)(=O)c3ccc4c(ccn4C)c3)CC2)cc1,-35.5*,-0.2,-3.5,3.8,-0.6
CCOc1ccc2nc(N3CCCC(C(=O)NCCc4ccc(SC)cc4)C3)sc2c1 (stereo not given),4.4,15.4,0.1,-1.1,-0.2
CCC(=O)N1c2nc(C(C)C)nn2C2(CCCCC2)[C@@H]2CCCC[C@@H]21,-4.8,-6.2,1.0,-2.6,-2.7
CC(=O)Nc1ccc(C(=O)NC2CCSc3ccccc32)cc1 (stereo not given),-15.9,-1.0,-8.2,0.6,0.1
COc1cccc(C2Nc3ccccc3NC3=C2C(=O)CC(C)(C)C3)c1OC (stereo not given),19.3,34.7*,6.3,7.7,0.7
CN(C)c1ccc(C(=O)/C=C/c2cccnc2)cc1,1.7,4.0,-11.8,3.2,-0.7
CCOc1ccc(CN2CCN(Cc3cnc(-c4ccccc4)s3)CC2CCO)cc1 (stereo not given),-10.4,1.3,-2.9,61.4*,-0.7
Cc1sc2c(c1C)c(=O)n(-c1cccc(C(F)(F)F)c1)c(=O)n2Cc1ccccc1C#N,0.8,2.4,-0.6,11.1,-1.5
CCc1ccc(Cn2nnc(C(=O)Nc3ccc(C)cc3)c2N)cc1,-0.3,5.7,1.2,4.0,-0.4
CC1(C)C2CC=C(/C=N/NC(=O)c3ccc(O)cc3)C1C2 (stereo not given),-32.2*,-7.0,-1.0,2.9,0.2
COC(=O)c1ccccc1NC(=O)CCC(=O)N1CCSc2ccccc21,-4.4,-3.2,-7.5,1.1,-0.3
O=C(COC(=O)CCOc1ccccc1)Nc1ncc(Cl)cc1Cl,-60.0*,0.7,2.6,0.3,-0.1
O=C(Nc1ccc(F)c(F)c1)C1CCCN1S(=O)(=O)c1cccc2nsnc12 (stereo not given),-5.0,0.3,3.2,0.4,-0.3
COc1cccc(N(C(=O)c2snc(C(N)=O)c2N)C(C(=O)NCC2CCCO2)c2ccc(F)cc2)c1 (stereo not given),-1.8,-1.9,.,4.1,0.4
SMILES,D1 antagonist,TRHR PAM,D1 PAM,D1 agonist,TRHR agonist
O=c1ccc(OCCOc2ccccc2)nn1-c1ccccc1,-3.0,-2.5,-5.4,3.1,-0.5
COCCNC(=O)c1cc2n(n1)CCCN(Cc1ccc(C)cc1)C2=O,14.4,0.6,-0.7,-0.3,-1.4
Cc1ccc(NC(=O)Nc2ccon2)cc1Cl,-30.8*,9.8,-11.5,5.3,0.5
Cc1ccc2cc(CN(Cc3cccs3)Cc3nnnn3C(C)(C)C)c3nnnn3c2c1,-4.9,32.1*,-5.8,2.9,-0.1
CC(=O)Nc1sc2c(c1-c1nc3ccccc3s1)CCN(C(C)C)C2,-13.0,-4.0,8.8,73.9*,129.7*
O=C(N/N=C\c1ccc2c(c1)OCO2)c1ccco1,7.6,0.6,-9.9,-0.4,0.4
O=C(Cc1ccccc1)NCCc1cccc(Cl)c1,-55.2*,6.0,-8.1,27.3,-1.0
CCCC(=O)NCC(c1ccc2c(c1)OCO2)N1CCOCC1 (stereo not given),-10.0,-2.0,-2.2,1.7,0.4
COc1cc(CNCCc2c[nH]c3ccccc23)cc(Cl)c1OCC(N)=O,-30.7*,2.4,-2.1,12.3,2.7
O=C(Nc1ccccc1C(=O)Nc1nnc(C(F)(F)F)s1)c1ccccc1,-38.8*,-3.7,-5.0,26.2,2.3
COc1ccc(C(=O)NC2CC2)cc1OC1CCN(Cc2cnn(C)c2C)CC1,-27.0,6.6,-8.7,0.3,0.8
COc1cccc(C(=O)Nc2c(C(=O)c3ccc(F)cc3)oc3ccccc23)c1,-5.3,6.4,-5.9,1.0,0.5
Cc1cc(NC(=O)C(C)(C)Oc2ccc(Cl)cc2)cc(-c2nc3ncccc3o2)c1O,-12.5,0.6,-4.0,-0.2,0.6
Cc1ccc(S(=O)(=O)N2CCN(C)CC2)cc1-c1nnc2c3ccccc3c(C)nn12,-33.5*,-3.4,0.8,-0.1,-0.6
COc1cc(Cl)c(C)cc1NC(=O)Cn1cc(S(=O)(=O)N2CCC(C)CC2)c2ccccc2c1=O,1.7,5.1,5.0,8.2,-1.2
O=C(Cc1nnc(-c2nc3ccccc3[nH]2)o1)Nc1cc(C(F)(F)F)ccc1Cl,0.7,1.6,-6.8,3.1,0.2
O=C(NC(=S)Nc1cccnc1)c1cc2ccccc2o1,-44.9*,0.0,-1.9,2.4,-0.2
COc1ccc(-c2nc(SCC(=O)NC(C)CCc3ccccc3)n[nH]2)cc1 (stereo not given),-32.8*,1.5,-2.1,5.2,-0.6
COc1ccc(-c2nc3scc(CCNS(=O)(=O)c4ccc(F)cc4F)n3n2)cc1OC,.,-0.1,1.1,-3.0,-0.2
CCOC(=O)c1c(C)[nH]c(C(C)=O)c1C,-23.5,4.4,4.6,0.8,0.8
O=C(Nc1ccncc1)Nc1ccc(F)c(Cl)c1,-13.3,36.4*,-6.5,22.8,1.8
C#Cc1ccc(C(=O)NCc2ccc(N3CCCC3=O)cc2)cc1,-31.8*,5.4,-7.7,6.5,-0.3
C/C(=N\NC(=O)CSCc1ccccc1Cl)c1cc(O)ccc1O,-36.5*,-0.9,-9.4,5.2,0.7
